Data on 7 compounds can be found in PubChem BioAssay (NCI).

Among the test systems are NCI-H23 lung; NCI-H226 lung; NCI-H322M lung; HOP-62 NSCLC; NCI-H460 lung; HOP-92 NSCLC; NCI-H522 lung; A549/ATCC NSCLC; 786-0 renal; COLO 205 colon; DU-145 prostate; K-562 leukemia; MALME-3M melanoma; MDA-MB-231 breast; RXF 393 renal; SF-268 CNS; SF-295 CNS; SF-539 CNS; UACC-257 melanoma; M14 melanoma.
What all share (assay): NCI-60 one-dose screen, 48 h (100 = growth as untreated, 0 = no growth, -100 = all killed)
What all share (conditions): 10 µM unless noted

This is part of a sample that, as a whole, favours compounds with a hit. Of some 83,000 tested, about 20% had one in any assay.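 Testing used 96-well plates and a 48-hour single-concentration exposure. Example: -40 means 40% of the starting cells died.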 A number with no mark means an inactive call. Calls of active or inactive are those of the source. How the source made its calls: active means growth percent below 10; inactive means the rest.

For `c1ccc(-c2nc3sc(C(c4ccccc4)c4ccccc4)nn3c2-c2ccccc2)cc1`, the growth was 92.2% in the assay with NCI-H23 lung; 99.6% in the assay with NCI-H226 lung; 93.6% with NCI-H322M lung; 89.9% in the assay with HOP-62 NSCLC; 95.6% with NCI-H460 lung; 77.9% in the assay with HOP-92 NSCLC. The growth in the assay with NCI-H522 lung is 95.3%; in the assay on A549/ATCC NSCLC, 85.3%; with 786-0 renal, 94.9%; in the assay with COLO 205 colon, 86.8%; in the assay with DU-145 prostate, 99.9%; in the assay with K-562 leukemia, 106%. In addition, the growth is 86.4% with MALME-3M melanoma; 97.8% in the assay with MDA-MB-231 breast; 109% in the assay on RXF 393 renal; 92.6% with SF-268 CNS; 98.6% with SF-295 CNS; 98% in the assay with SF-539 CNS. The growth was 92.2% with UACC-257 melanoma and 92% with M14 melanoma.
With `COc1ccc(/C(=C/c2cc(OC)c(OC)c(OC)c2)[N+](=O)[O-])cc1`, the growth in the assay on NCI-H23 lung was 24.1%; in the assay on NCI-H226 lung, 3.77% (active); in the assay with NCI-H322M lung, 86.7%; with HOP-62 NSCLC it was 68.3%; with NCI-H460 lung, 13%; in the assay on HOP-92 NSCLC it was -24.6% (active). For the same compound, the growth in the assay on NCI-H522 lung was -37% (active); with A549/ATCC NSCLC it was 65.8%; with 786-0 renal it was -44.3% (active); in the assay with COLO 205 colon, -51.5% (active); in the assay on DU-145 prostate, 16.3%; in the assay with K-562 leukemia, 3.58% (active). Also, the growth with MALME-3M melanoma was -10.8% (active); in the assay with MDA-MB-231 breast, 9.98% (active); in the assay with RXF 393 renal, -85.1% (active); in the assay on SF-268 CNS it was 17.6%; with SF-295 CNS, 103%; in the assay on SF-539 CNS, -11.3% (active). For the same compound, the growth is 31.8% with UACC-257 melanoma and 2.06% (active) with M14 melanoma.
`CS(=O)(=O)OCC(COS(C)(=O)=O)C(c1ccccc1)c1ccccc1`: the growth in the assay on NCI-H23 lung is 96.9%; in the assay with NCI-H226 lung it was 103%; in the assay on NCI-H322M lung it was 97.9%; with HOP-62 NSCLC it was 91.2%; in the assay with NCI-H460 lung it was 110%; in the assay on HOP-92 NSCLC, 85.2%. Besides, the growth is 95.4% in the assay on NCI-H522 lung; 92.3% in the assay on A549/ATCC NSCLC; 99.4% in the assay with 786-0 renal; 124% with COLO 205 colon; 129% in the assay on DU-145 prostate; 101% with K-562 leukemia. Also, the growth in the assay with MALME-3M melanoma is 99.7%; in the assay with MDA-MB-231 breast it was 96.5%; with RXF 393 renal, 97.4%; in the assay on SF-268 CNS it was 109%; with SF-295 CNS, 97.2%; with SF-539 CNS it was 118%. Also, the growth in the assay on UACC-257 melanoma was 111%; in the assay on M14 melanoma, 106%.
Take `CN1CCN(Cn2nc(-c3cc(F)c(Cl)cc3Cl)n(/N=C/c3ccc(N(C)C)cc3)c2=S)CC1`: the growth was 98% in the assay with NCI-H23 lung; 101% in the assay on NCI-H226 lung; 83.1% with NCI-H322M lung; 56% in the assay with HOP-62 NSCLC; 115% with NCI-H460 lung; 84.5% with HOP-92 NSCLC. Also, the growth is 69% in the assay on NCI-H522 lung; 106% with A549/ATCC NSCLC; 93.3% in the assay on 786-0 renal; 103% with COLO 205 colon; 87.3% in the assay with DU-145 prostate; 22.4% in the assay on K-562 leukemia. For the same compound, the growth with MALME-3M melanoma was 63.4%; with MDA-MB-231 breast, 102%; with RXF 393 renal, 82.7%; in the assay with SF-268 CNS, 102%; in the assay with SF-295 CNS, 48.4%; with SF-539 CNS, 78.1%. For the same compound, the growth in the assay with UACC-257 melanoma was 93.8%; in the assay with M14 melanoma, 37.3%.
Turning to `c1cncc(-c2nc3ccccc3[nH]2)c1`, the growth with NCI-H23 lung was 84.4%; with NCI-H226 lung it was 92.7%; in the assay on NCI-H322M lung it was 101%; with HOP-62 NSCLC, 83.2%; in the assay with NCI-H460 lung, 105%; in the assay with HOP-92 NSCLC, 103%. The growth is 99.8% in the assay on NCI-H522 lung; 93.9% in the assay with A549/ATCC NSCLC; 107% in the assay with 786-0 renal; 89.1% in the assay with COLO 205 colon; 112% in the assay with DU-145 prostate; 102% with K-562 leukemia. In addition, the growth was 109% in the assay on MALME-3M melanoma; 83.4% in the assay on MDA-MB-231 breast; 94.6% with RXF 393 renal; 105% in the assay on SF-268 CNS; 118% in the assay with SF-295 CNS; 97.8% with SF-539 CNS. Moreover, the results for the growth in the assay on UACC-257 melanoma and in the assay on M14 melanoma were 27.7% and 99.7%, respectively.
As to `CCCCCCCCCCCCCCCC(=O)NS(=O)(=O)OC[C@H]1O[C@@H](n2cnc3c(N)ncnc32)[C@H](O)[C@@H]1O`, the growth with NCI-H23 lung was -39.5% (active); in the assay on NCI-H226 lung, -65.1% (active); in the assay with NCI-H322M lung it was -46.2% (active); in the assay with HOP-62 NSCLC, -25% (active); in the assay with NCI-H460 lung, -10.1% (active); with HOP-92 NSCLC, -65.7% (active). In addition, the growth with NCI-H522 lung is -33.3% (active); in the assay with A549/ATCC NSCLC it was 9.49% (active); in the assay with 786-0 renal it was -69.6% (active); with COLO 205 colon, -62.8% (active); in the assay with DU-145 prostate, -33.6% (active); in the assay on K-562 leukemia, 8.9% (active). Besides, the growth is -51.6% (active) in the assay on MALME-3M melanoma; -25.6% (active) with MDA-MB-231 breast; -83.4% (active) in the assay on RXF 393 renal; -42.6% (active) with SF-268 CNS; -34.6% (active) in the assay with SF-295 CNS; -69.4% (active) in the assay with SF-539 CNS. The values for the growth in the assay on UACC-257 melanoma and in the assay on M14 melanoma were -20.7% (active) and -68.2% (active), respectively.
`O=C(O)c1cc2ccccc2cc1Nc1ccccc1`: the growth with NCI-H23 lung is 84.6%; with NCI-H226 lung, 93.8%; in the assay on NCI-H322M lung, 108%; in the assay with HOP-62 NSCLC it was 82.3%; with NCI-H460 lung, 91.8%; with HOP-92 NSCLC, 91.3%. Also, the growth is 80.6% with NCI-H522 lung; 87.6% in the assay on A549/ATCC NSCLC; 101% with 786-0 renal; 122% in the assay on COLO 205 colon; 113% in the assay on DU-145 prostate; 98.3% with K-562 leukemia. The growth with MALME-3M melanoma was 111%; in the assay with MDA-MB-231 breast, 96.2%; in the assay with RXF 393 renal, 77.7%; with SF-268 CNS it was 99.7%; in the assay with SF-295 CNS, 104%; in the assay with SF-539 CNS it was 74.2%. Besides, the growth with UACC-257 melanoma is 4.2% (active); with M14 melanoma it was 96.7%.
